# In PubChem BioAssay AID588727 (Southern Research Specialized Biocontainment Screening …, 2011):
# Among all 350,000 compounds or so, about 450 (0.13%) were called active. No rule for the calls is given here. A selection follows. Results with a measured potency or affinity are listed apart.
# Assay: inhibitors of VEEV TC-83 cytopathic effect, confirmation, Vero cells (AID 588727)
# Settings: VEEV TC-83 cytopathic effect inhibition, at 20 µM
# [1] = measured here: 10K pilot screen inhibition, stronger effect = higher value
# [2] = stronger effect = higher value unless noted
smiles,measurement,setting,value
O=c1[nH]c(CSc2ncccn2)nc2c1cnn2-c1ccccc1,inhibition,stronger effect = higher value,5.59% (inactive)
same,inhibition,[1],3.44%
c1ccc(-n2ncc3c2ncn2nc(CSc4nc5ccccc5s4)nc32)cc1,inhibition,[2],inactive
CCc1ccc(OCC(=O)Nc2nnc(-c3ccco3)s2)cc1,inhibition,[2],0.88% (inactive)
Fc1ccc(-n2ncc3c(SCc4cccnc4)ncnc32)cc1,inhibition,[2],3.59% (inactive)
Cc1ccc(-n2ncc3c(NCc4cccnc4)ncnc32)c(C)c1,inhibition,[2],1.66% (inactive)
CSc1ncnc2c1cnn2-c1ccc(C)cc1C,inhibition,[2],8.17% (inactive)
Cc1ccc(-n2ncc3c(NCc4ccccn4)ncnc32)c(C)c1,inhibition,[2],1.72% (inactive)
COc1ccc(C(C(=O)NCC2CCCO2)N(Cc2ccc(F)cc2)C(=O)CNC(=O)c2ccco2)cc1OC (configuration not stated),inhibition,[2],1.15% (inactive)
Cc1cc(O)ccc1N1C(=O)c2cccc3cc([N+](=O)[O-])cc(c23)C1=O,inhibition,[2],inactive
O=C1c2cccc3cc([N+](=O)[O-])cc(c23)C(=O)N1c1nncs1,inhibition,[2],inactive
Cc1ccc(C)c(OCc2cc(C(=O)N3CCN(c4ccccc4C)CC3C)no2)c1 (configuration not stated),inhibition,[2],4.26% (inactive)
Cc1cc(C(=O)N(Cc2nnc(-c3ccc(Cl)cc3)o2)C(C)C)c2ccccc2n1,inhibition,[2],8.49% (inactive)
c1ccc(-c2nc(-c3ccccn3)no2)cc1,inhibition,[2],inactive
c1ccc(-c2cnnc(-c3ccccn3)n2)cc1,inhibition,[2],2.25% (inactive)
CCCCn1c(N)c(N(CCC(C)C)C(=O)CSc2nnc3ccccn23)c(=O)[nH]c1=O,inhibition,[2],0.96% (inactive)
COCCCNC(=O)/C=C/c1ccc(Cl)cc1,inhibition,[2],inactive
CN(C)CCCNC(=O)/C=C/c1ccc2c(c1)OCO2,inhibition,stronger effect = higher value,0.85% (inactive)
same,inhibition,[1],1.09%
Cc1cc(-c2nnc(CCC(=O)NC(C)c3ccc(F)cc3)o2)no1 (configuration not stated),inhibition,stronger effect = higher value,0.09% (inactive)
same,inhibition,[1],1.8%
Nc1nnc(SCC(=O)OCC(=O)Nc2ccc(Br)cc2F)s1,inhibition,[2],1.19% (inactive)
COc1ccc(S(=O)(=O)N2CCOCC2)cc1C(=O)NCc1ccccc1CN1CCCC1,inhibition,[2],0.08% (inactive)
CCc1ccc(-c2nc(CSCC(=O)NCCCN3CCCC3=O)c(C)o2)cc1,inhibition,[2],3.51% (inactive)
O=C1N=C(N2CCCCC2)S/C1=C\c1ccccc1F,inhibition,[2],0.16% (inactive)
CCCOc1ccccc1/C=C1\SC(N)=NC1=O,inhibition,[2],2.5% (inactive)
CCOC(=O)C1CCCN(c2oc(-c3ccc(OC)cc3)nc2C#N)C1 (configuration not stated),inhibition,[2],2.16% (inactive)
O=C(COC(=O)COc1ccccc1)NCCc1ccccc1,inhibition,[2],0.2% (inactive)
CCC(=NC(C)c1ccccc1)c1c(O)[nH]c(=O)[nH]c1=O (configuration not stated),inhibition,[2],1.39% (inactive)
CCn1c(SCC(=O)N/N=C/c2ccc(OC)c(OC)c2)nc2ccccc21,inhibition,stronger effect = higher value,4.2% (inactive)
same,inhibition,[1],2.22%
C=CCSc1nc2ccccc2n1C(=O)/C=C/c1cc(OC)c(OC)c(OC)c1,inhibition,[2],2.65% (inactive)
CC(=O)N1CCC(N(CCCOC(C)C)S(=O)(=O)c2ccc([N+](=O)[O-])cc2)CC1,inhibition,[2],inactive
Cc1oc(-c2ccccc2Cl)nc1CSCC(=O)O,inhibition,[2],1.08% (inactive)
Cc1ccc(-c2nc(CSCC(=O)N3CCCC3)c(C)o2)cc1,inhibition,[2],inactive
COc1ccc(NC(=O)c2cn(-c3ccccc3)nc2-c2ccncc2)cc1,inhibition,[2],8.65% (inactive)
Cc1onc(-c2ccccc2)c1C(=O)NC(=S)NNC(=O)c1ccncc1,inhibition,[2],1.78% (inactive)
O=C(NC(=S)NCCO)c1cn(-c2ccccc2)nc1-c1ccccc1,inhibition,[2],1.03% (inactive)
CCN(CC)CCNC(=S)NC(=O)c1cn(-c2ccccc2)nc1-c1ccc(OC)cc1,inhibition,[2],inactive
Cc1onc(-c2ccccc2)c1C(=O)Nc1sc2c(c1C#N)CCC2,inhibition,[2],"2.67% [measured here: 10K pilot screen inhibition, stronger effect = higher value]"
same,outcome,[2],inactive
Cc1ccc(NC(=O)Nc2nnc(-c3ccccc3F)s2)cc1,inhibition,[2],0.72% (inactive)
Cc1ccc(S(=O)(=O)N(C)c2ccc(C(=O)Nc3c(C)n(C)n(-c4ccccc4)c3=O)cc2)cc1,inhibition,[2],2.04% (inactive)
Cn1ncc(Br)c1C(=O)O,inhibition,stronger effect = higher value,0.63% (inactive)
same,inhibition,[1],1.4%
CCC1CSC(Nc2ccc(C(=O)/C=C/c3ccc(Br)cc3)cc2)=N1 (configuration not stated),inhibition,[2],0.39% (inactive)
CCC1CSC(Nc2ccc(C(=O)/C=C/c3cccc(C)c3)cc2)=N1 (configuration not stated),inhibition,[2],32.8% (inactive)
COc1ccc(C(=O)NC2CCCc3c2cnn3-c2cc(F)cc(F)c2)c(OC)n1 (configuration not stated),inhibition,[2],0.41% (inactive)
O=C(NC1CCCc2c1cnn2-c1ccccc1F)c1ccncc1 (configuration not stated),inhibition,[2],inactive
Cc1cc(C(=O)NC2CCCc3c2cnn3-c2cccc(C)c2C)n(C)n1 (configuration not stated),inhibition,[2],inactive
CC1=C(C(=O)NC2CCCc3c2cnn3-c2cccc(C)c2C)OCCO1 (configuration not stated),inhibition,[2],1.75% (inactive)
COCCC(=O)NC1CCCc2c1cnn2-c1cccc(C)c1C (configuration not stated),inhibition,[2],inactive
O=C(NC1CCCc2c1cnn2-c1ccc(F)cc1F)c1ccccn1 (configuration not stated),inhibition,[2],inactive
O=C(CSc1nnc(Cc2ccccc2)c(=O)[nH]1)Nc1ccccc1,inhibition,[2],1.19% (inactive)
CC1CCCC(=NNC(=O)C2COc3ccccc3O2)C1 (configuration not stated),inhibition,[2],1.68% (inactive)
C=CCNc1n[nH]c(=S)s1,inhibition,[2],0.53% (inactive)
Cc1cc(/C=C(\C#N)C(=O)Nc2ccccc2)c(C)n1-c1cccnc1,inhibition,[2],4.21% (inactive)
CCC(NC(=O)Cc1c(C)c2cc3c(cc2oc1=O)OC(C)(C)CC3)C(=O)O (configuration not stated),inhibition,[2],0.65% (inactive)
C(=N\N1CCN(C(c2ccccc2)c2ccccc2)CC1)/c1ccc2c(c1)OCO2,inhibition,[2],inactive
COC(=O)c1c(C)[nH]c(C(=O)C(C)OC(=O)c2c(C)noc2C)c1C (configuration not stated),inhibition,[2],inactive
O=C1N=C(N2CCOCC2)SC1=C1CCCCC1,inhibition,[2],1.03% (inactive)
Cc1cccc(N2CCN(Cc3nc(-c4cccc(Cl)c4)oc3C)CC2)n1,inhibition,[2],inactive
CCN(CCNC(=O)C1CCN(Cc2nc(-c3ccc(Cl)cc3)oc2C)CC1)c1ccccc1,inhibition,[2],inactive
Cc1oc(-c2ccc(Cl)cc2)nc1CN1CCC(C(=O)NCCCN2CCOCC2)CC1,inhibition,[2],2.07% (inactive)
Cc1cc(N2CCN(Cc3nc(-c4ccc(F)cc4)oc3C)CC2)cc(C)n1,inhibition,[2],0.13% (inactive)
Cc1ccccc1-c1nc(CN2CCC(C(=O)NCCCN3CCCC(C)C3)CC2)c(C)o1 (configuration not stated),inhibition,[2],9.38% (inactive)
Cc1oc(-c2ccc(Cl)cc2)nc1CN1CCC(C(=O)NCC2CCCO2)CC1 (configuration not stated),inhibition,[2],0.22% (inactive)
